HCV inhibitor: qHTS Assay for Inhibitors of Hepatitis C Virus (HCV); Huh7.5.1 HCVcc-Cre infection, luciferase reporter, 44 h; Potency, µM (series often up to 41.8 µM), hits mostly inhibitors; 3.4% of 340,000 active; AID 651820, 2012
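Compounds are dispensed onto cells plated 4 h earlier at 1,000 per well, with HCVcc-Cre virus (about 0.5 moi) added next. Following 44 h of culture, luminescent signal is measured for 15 sec after 15 min with substrate at room temperature.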
CHX counter: Cycloheximide Counterscreen for Small Molecule Inhibitors of Shiga Toxin | cell reporter, cycloheximide protein synthesis inhibition counterscreen | max response, % | 12% of 300,000 active | AID 2314, 2010; in the data active = max response mostly above about 13%, no sharp cut-off; inactive = mostly below about 14%; also: read at 38.3 µM for the half of the compounds with a filed dose
Pf growth 48h: Primary qHTS for delayed death inhibitors of the malarial parasite plastid, 48 hour incubation; P. falciparum luciferase growth in erythrocytes, 48 h; Potency, µM (top dose mostly 28.7 µM), usual class: inhibitors; 5.9% of 310,000 active; AID 504832, 2011
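Compounds are pin-transferred into medium, infected erythrocytes (2% hematocrit, 0.1% parasitemia final) are added, and plates sit one parasite generation at 37 C in 5% CO2. Detection reagent is then added and luminescence measured.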
AMA1-RON2 inh: qHTS for Inhibitors of AMA1-RON; Towards Development of Antimalarial Drug Lead: Primary Screen. AlphaScreen AMA1-biotinylated RON2 peptide binding. Potency, µM (highest dose often 58.2 µM), usual class: inhibitors. 0.2% of 360,000 active. AID 720542, 2013; also: nearly all actives have a fitted effect of over 45% in size
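AMA1 (3D7) with his tag at 25 nM final met compounds first, then biotinylated RON2 peptide at 25 nM; detection used donor plus acceptor beads, 10 µg/mL apiece, read by AlphaScreen after 30 min at room temperature.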
Pf growth 96h: Primary qHTS for delayed death inhibitors of the malarial parasite plastid, 96 hour incubation; Potency, µM (series often up to 28.7 µM), hits mostly inhibitors; P. falciparum luciferase reporter growth, 96 h; 6.9% of 320,000 active
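Delayed-death screen, second-generation endpoint: infected erythrocytes, 2% hematocrit, 0.05% parasitemia final; 96 hours at 37 C, 5% CO2; luciferase detection reagent; luminescence decrease equals reduced growth.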
Shiga toxin inh: A qHTS for Small Molecule Inhibitors of Shiga Toxin; Vero cells, Shiga toxin protein synthesis inhibition reporter; inhibition, % at 38.7 µM; 9.2% of 290,000 active; AID 2315, 2010; in the data active = inhibition mostly above about 28%, no sharp cut-off; inactive = mostly below about 43%
Hits are given with their value; 0 = inactive; ? = inconclusive; - = no result shown; + = active, no number; [ ] = dose if it differs, or a comment. Only some compounds are listed: those with a hit (about 21% of all), similar ones and a draw of the others. Unless noted, calls follow the shape of the dose curve; as a rule, active = well fitted curve in the direction sought with a large enough effect; inconclusive = small, poorly fitted or top-dose-only effect, or another doubt; inactive = no such curve, though single readings can be large; an effect the other way counts as inactive or inconclusive.

SMILES | HCV inhibitor | CHX counter | Pf growth 48h | AMA1-RON2 inh | Pf growth 96h | Shiga toxin inh
CNc1oc(-c2cccs2)nc1C#N | 0 | 0 | 0 | 0 | 0 | 0
Fc1cccc(Nc2nc3ccccc3n3nnnc23)c1 | 0 | 0 | - | 0 | 6.57µM | 0
O=C(CSCc1ccccc1)Nc1ccc(F)c(F)c1 | 0 | 47 | 0 | 0[11.6 µM] | 0 | 73
COCCNC(=O)c1ccc(CN2CCC(Cc3ccccc3)CC2)cc1 | 0 | 0 | 0 | 0 | ? | 0
CC(Nc1ccccc1N1CCCCC1)C(=O)N1CCc2ccccc21 (configuration not stated) | 0 | 0 | ? | 0 | ? | 0
CCOC(=O)C1(C)NC(c2cccc(C)c2)C2C(=O)N(c3ccccc3)C(=O)C21 (configuration not stated) | 0 | 0 | 0 | 0 | 0 | 0
Nc1cnc(-c2ccccc2)nc1Cl | 0 | 0 | 0 | 0 | 0 | 13
CN1CCC(=NNC(=O)c2ccco2)CC1 | 0 | 66.6 | 0 | 0 | ? | 78.6
Nc1nn(S(=O)(=O)c2ccccc2)cc1-c1cccc([N+](=O)[O-])c1 | ? | 0 | 10µM | 0 | 0 | 0
COc1ccc2c(c1)CCC1C2=NN(/C(C)=C/C(C)=O)C1c1cccc(F)c1 (configuration not stated) | 11.2µM | 31.5 | 0 | 0 | 0 | 47.3
COc1ccc(C[C@@H]2c3cc(OC)c(OC)cc3CC[N@+]2(C)CCC(=O)OCCCCCOC(=O)CC[N@@+]2(C)CCc3cc(OC)c(OC)cc3[C@H]2Cc2ccc(OC)c(OC)c2)cc1OC | - | - | 0 | - | 0 | -
O=C(NC1CCCCC1)c1ccc2snnc2c1 | 0 | 0 | 0 | 0 | 0 | 0
Cc1ccc(-c2nc3ccccc3c(=O)n2O)cc1 | 0 | 0 | ? | 0 | ? | 0
CC1COC(=O)O1 (configuration not stated) | - | 0 | - | - | - | 0
O=Nc1c2nc3ccccc3n(O)c-2c2ccccc12 | - | 72.9 | 0 | - | ? | 114.7
C=CCOc1cccn2c(N(C=O)Cc3ccc(OC)cc3)c(CC)nc12 | - | - | - | 0 | - | -
O=C1O[C@@H](c2ccccc2)C[C@@H](O)[C@H](O)CCCc2ccccc21 | - | - | - | 0 | - | -
CCCC/C(C)=C/[C@@H](NP(=O)(c1ccccc1)c1ccccc1)c1ccccc1 | 2.8µM | 0 | ? | 0 | 15µM | 0
O=C(OCc1c(Cl)cccc1Cl)c1ccccn1 | 0 | 0 | 0 | 0 | 0 | 0
COc1ccccc1N1CCN(CCN2C(=O)C3CCCCN3C2=O)CC1 (configuration not stated) | 0 | 0 | 0 | 0 | ? | 0
O=C(Nc1ccccc1C(=O)N1CCCC1)c1ccc(Cl)cc1Cl | 0 | 0 | 0 | 0 | 12µM | 0
CC(NC(=O)c1csc2ccccc12)C1CCCO1 (configuration not stated) | ? | 32 | 0 | 0 | - | 63
COC(=O)c1ccc(CNC(=O)Cn2nnnc2CN(C)C(C)C)cc1 | 0 | 0 | 0 | 0 | ? | 0
O=[N+]([O-])c1cc(/C=N/N2CCCCC2)ccc1Cl | 0 | 18 | 0 | ? | 0 | 72
COc1cccc(C(=O)COC(=O)c2cccs2)c1 | 0 | 38 | 0 | 0 | 0 | 76
SMILES | HCV inhibitor | CHX counter | Pf growth 48h | AMA1-RON2 inh | Pf growth 96h | Shiga toxin inh
Cc1cccc(C(=O)Nc2sc3c(c2C(=O)O)CCC3)c1 | 0 | 42 | 0 | 0 | 0 | 103
Cn1c(=O)c2c(nc(N3CCc4ccccc4C3)n2Cc2ccc(Br)cc2)n(C)c1=O | 0 | 0 | 0 | 0 | - | 0
O=S1(=O)CCC(NC(=S)Nc2ccc3ccccc3c2)C1 (configuration not stated) | 0 | 27 | 0 | 0 | 0 | 43
CC(=O)c1cccc(OCC(=O)Nc2cccc(C(=O)Nc3c(C)n(C)n(-c4ccccc4)c3=O)c2)c1 | 0 | - | 0 | 0 | 0 | -
O=C(Nc1ccc([N+](=O)[O-])cc1)N1CCN(C(=O)C2CCCO2)CC1 (configuration not stated) | 0 | 0 | ? | 0 | 0 | 0
CC1(C)Cc2c(sc(NC(=O)C(=O)N3CCOCC3)c2C(N)=O)CO1 | 0 | 0 | 0 | 0 | ? | 0
CC(C)C(C(=O)Nc1ccncc1)c1ccc(Cl)cc1 (configuration not stated) | ? | 0 | 3.3µM | 0 | 1.5µM | 0
CCCCCC(=O)Nc1ccc(-c2csc(N)n2)cc1 | ? | 57 | ? | 0 | 0 | 123
